Assay results: PubChem BioAssay (NCATS)
Records with an inconclusive call do not appear. The source made the active and inactive calls. The call rests on the fitted dose curve; in most records, active means well fitted curve in the direction sought with a large enough effect; inconclusive means small, poorly fitted or top-dose-only effect, or another doubt; inactive means no such curve, though single readings can be large; an effect the other way counts as inactive or inconclusive.

How the values were obtained:
NIH3T3 = assay: qHTS assay to identify novel small-molecules to repurpose for Merkel cell carcinoma treatment (AID 1296009); settings: MCC and control cell lines, CellTiter-Glo viability, 72 h; at 44.8 µM (top of the series) unless noted; further: nearly all actives have a fitted effect of over 60% in size
Procedure, shortened: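 72 hr, 37 degree celsius; NPC 8-pt / MIPE 11-pt dose response; compound pinned in DMSO; CellTiter-Glo, 10 min RT, luminescence; normalized to no-cell and DMSO controls.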

C33A = assay: Primary qHTS to identify gynecologic anti-cancer compounds using libraries of approved drugs and bioactive compounds (AID 1345084); settings: Gynecologic cancer cell panel viability, ATPlite luminescence, 48 h; series mostly up to 57.5 µM; further: on the % scale 0 is the no-effect control and ±100 the full control effect; nearly all actives have a fitted effect of over 55% in size
Procedure, shortened: (§1)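 Cell viability after 48 h drug treatment, ATPlite luminescence readout; five doses.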

CAOV3 = assay: as above; settings: Gynecologic cancer cell panel viability, ATPlite luminescence, 48 h; series mostly up to 57.5 µM
Procedure, shortened: as §1

CASKI = assay: as above; settings: Gynecologic cancer cell panel viability, ATPlite luminescence, 48 h; series mostly up to 57.5 µM
Procedure, shortened: as §1

Es-2 = assay: as above; settings: Gynecologic cancer cell panel viability, ATPlite luminescence, 48 h; series mostly up to 57.5 µM
Procedure, shortened: as §1

HeLa = assay: as above; settings: Gynecologic cancer cell panel viability, ATPlite luminescence, 48 h; series mostly up to 57.5 µM
Procedure, shortened: as §1

Hek293T = assay: as above; settings: Gynecologic cancer cell panel viability, ATPlite luminescence, 48 h, control line for the selectivity index; series mostly up to 57.5 µM
Procedure, shortened: as §1

JEG-3 = assay: as above; settings: Gynecologic cancer cell panel viability, ATPlite luminescence, 48 h; series mostly up to 57.5 µM
Procedure, shortened: as §1

OV90 = assay: as above; settings: Gynecologic cancer cell panel viability, ATPlite luminescence, 48 h; series mostly up to 57.5 µM
Procedure, shortened: as §1

PA-1 = assay: as above; settings: Gynecologic cancer cell panel viability, ATPlite luminescence, 48 h; series mostly up to 57.5 µM
Procedure, shortened: as §1

SKOV3 = assay: as above; settings: Gynecologic cancer cell panel viability, ATPlite luminescence, 48 h; series mostly up to 57.5 µM
Procedure, shortened: as §1

Tov-21-G = assay: as above; settings: Gynecologic cancer cell panel viability, ATPlite luminescence, 48 h; series mostly up to 57.5 µM
Procedure, shortened: as §1

Tov112D = assay: as above; settings: Gynecologic cancer cell panel viability, ATPlite luminescence, 48 h; series mostly up to 57.5 µM
Procedure, shortened: as §1

CC1(C(=O)O)CCCC2(C)C3CCC4CC3(CCC12)CC4C(=O)O (configuration not stated)
inactive: outcome (NIH3T3) | Potency (C33A) | Potency (CAOV3) | outcome (CASKI) | Potency (Es-2) | Potency (HeLa) | Potency (Hek293T) | Potency (JEG-3) | Potency (OV90) | Potency (PA-1) | Potency (SKOV3) | Potency (Tov-21-G) | Potency (Tov112D)

CN1CCc2cc(Cl)c(O)cc2[C@@H](c2cccc3c2OCC3)C1
inactive: outcome (NIH3T3) | Potency (C33A) | Potency (CAOV3) | outcome (CASKI) | Potency (Es-2) | Potency (HeLa) | Potency (Hek293T) | Potency (JEG-3) | Potency (OV90) | Potency (PA-1) | Potency (SKOV3) | Potency (Tov-21-G) | Potency (Tov112D)

CC(=O)O[C@@]1(C)[C@@H]2CC(=C(C)C)C(=O)C[C@@]2(C)CC[C@H]1OC(=O)C1(C)OC1C (some centres not stated)
inactive: outcome (NIH3T3) | Potency (C33A) | Potency (CAOV3) | outcome (CASKI) | Potency (Es-2) | Potency (HeLa) | Potency (Hek293T) | Potency (JEG-3) | Potency (OV90) | Potency (PA-1) | Potency (SKOV3) | Potency (Tov-21-G) | Potency (Tov112D)

C=C(CC/C=C(\C)C(=O)O)C1(O)CC=C(C)CC1 (configuration not stated)
inactive: outcome (NIH3T3) | Potency (C33A) | Potency (CAOV3) | outcome (CASKI) | Potency (Es-2) | Potency (HeLa) | Potency (Hek293T) | Potency (JEG-3) | Potency (OV90) | Potency (PA-1) | Potency (SKOV3) | Potency (Tov-21-G) | Potency (Tov112D)

C=CCC1=C[C@]2(OC)[C@H](C)[C@@H](c3ccc(OC)c(OC)c3)O[C@]2(OC)CC1=O
inactive: outcome (NIH3T3) | Potency (C33A) | Potency (CAOV3) | outcome (CASKI) | Potency (Es-2) | Potency (HeLa) | Potency (Hek293T) | Potency (JEG-3) | Potency (OV90) | Potency (PA-1) | Potency (SKOV3) | Potency (Tov-21-G) | Potency (Tov112D)

Cc1cn(-c2cc(NC(=O)c3ccc(C)c(Nc4nccc(-c5cnccn5)n4)c3)cc(C(F)(F)F)c2)cn1
inactive: outcome (NIH3T3) | Potency (C33A) | Potency (CAOV3) | outcome (CASKI) | Potency (Es-2) | Potency (HeLa) | Potency (Hek293T) | Potency (JEG-3) | Potency (OV90) | Potency (PA-1) | Potency (SKOV3) | Potency (Tov-21-G) | Potency (Tov112D)

C=C[C@H]1[C@H](O[C@@H]2O[C@H](CO)[C@@H](O)[C@H](OC(=O)/C=C/c3ccc(O)c(OC)c3)[C@H]2O)OC=C2C(=O)OCC[C@]21O
inactive: outcome (NIH3T3) inactive [at 17.4 µM] | Potency (C33A) | Potency (CAOV3) | outcome (CASKI) | Potency (Es-2) | Potency (HeLa) | Potency (Hek293T) | Potency (JEG-3) | Potency (OV90) | Potency (PA-1) | Potency (SKOV3) | Potency (Tov-21-G) | Potency (Tov112D)

Cc1ccc(C)c(S(=O)(=O)n2cnc3ccccc32)c1
inactive: outcome (NIH3T3) | Potency (C33A) | Potency (CAOV3) | outcome (CASKI) | Potency (Es-2) | Potency (HeLa) | Potency (Hek293T) | Potency (JEG-3) | Potency (OV90) | Potency (PA-1) | Potency (SKOV3) | Potency (Tov-21-G) | Potency (Tov112D)

C[C@@H]1O[C@@H](O[C@@H]2[C@@H](O)[C@H](O[C@H]3[C@H](O[C@H]4CC[C@@]5(C)C(CC[C@]6(C)C5CC=C5[C@@H]7CC(C)(C)CC[C@]7(C(=O)O[C@@H]7O[C@H](CO)[C@@H](O)[C@H](O)[C@H]7O)CC[C@]56C)C4(C)C)O[C@H](C(=O)O)[C@@H](O)[C@@H]3O)OC[C@H]2O)[C@H](O)[C@H](O)[C@H]1O (some centres not stated)
inactive: outcome (NIH3T3) inactive [at 9.27 µM] | activity change, negative = cytotoxicity (C33A) -13.9% [at 11.6 µM] | activity change, negative = cytotoxicity (CAOV3) -6.12% [at 11.6 µM] | activity change, negative = cytotoxicity (CASKI) -1.32% [at 11.6 µM] | activity change, negative = cytotoxicity (Es-2) -9.99% [at 11.6 µM] | activity change, negative = cytotoxicity (HeLa) -3.66% [at 11.6 µM] | activity change, negative = cytotoxicity (Hek293T) -0.983% [at 11.6 µM] | activity change, negative = cytotoxicity (JEG-3) -0.837% [at 11.6 µM] | activity change, negative = cytotoxicity (OV90) 0.961% [at 11.6 µM] | activity change, negative = cytotoxicity (PA-1) 4.95% [at 11.6 µM] | activity change, negative = cytotoxicity (SKOV3) 20.4% [at 11.6 µM] | activity change, negative = cytotoxicity (Tov-21-G) 1.4% [at 11.6 µM] | activity change, negative = cytotoxicity (Tov112D) 6.86% [at 11.6 µM]

COC(=O)C1=COC(O[C@@H]2O[C@H](CO)[C@@H](O)[C@H](O)[C@H]2O)C2C(C)C(=O)CC12 (some centres not stated)
inactive: outcome (NIH3T3) | Potency (C33A) | Potency (CAOV3) | outcome (CASKI) | Potency (Es-2) | Potency (HeLa) | Potency (Hek293T) | Potency (JEG-3) | Potency (OV90) | Potency (PA-1) | Potency (SKOV3) | Potency (Tov-21-G) | Potency (Tov112D)

CC(=O)OCC1OC(O[C@H]2CC[C@]34C[C@]35CC(O)[C@]3(C)[C@@H]([C@H](C)CC/C=C(\C)C(=O)O)C(O)C[C@@]3(C)C5CC[C@H]4C2(C)C)C(O)C(O)C1OC1OCC(O)C(O)C1O (some centres not stated)
inactive: outcome (NIH3T3) inactive [at 9.27 µM] | activity change, negative = cytotoxicity (C33A) -4.66% [at 11.6 µM] | activity change, negative = cytotoxicity (CAOV3) -5.98% [at 11.6 µM] | activity change, negative = cytotoxicity (CASKI) -12.9% [at 11.6 µM] | activity change, negative = cytotoxicity (Es-2) -0.425% [at 11.6 µM] | activity change, negative = cytotoxicity (HeLa) 6.1% [at 11.6 µM] | activity change, negative = cytotoxicity (Hek293T) -4.45% [at 11.6 µM] | activity change, negative = cytotoxicity (JEG-3) -9.54% [at 11.6 µM] | activity change, negative = cytotoxicity (OV90) -7.9% [at 11.6 µM] | activity change, negative = cytotoxicity (PA-1) -0.531% [at 11.6 µM] | activity change, negative = cytotoxicity (SKOV3) -12.1% [at 11.6 µM] | activity change, negative = cytotoxicity (Tov-21-G) 4.53% [at 11.6 µM] | activity change, negative = cytotoxicity (Tov112D) 2.89% [at 11.6 µM]

CC1(C)CC[C@]2(C(=O)O[C@@H]3O[C@H](CO)[C@@H](O)[C@H](O)[C@H]3O)CC[C@]3(C)C(=CCC4[C@@]5(C)C[C@@H](O)[C@H](O)[C@@](C)(CO)C5[C@H](O)C[C@]43C)C2C1 (some centres not stated)
inactive: outcome (NIH3T3) inactive [at 17.4 µM] | Potency (C33A) | Potency (CAOV3) | outcome (CASKI) | Potency (Es-2) | Potency (HeLa) | Potency (Hek293T) | Potency (JEG-3) | Potency (OV90) | Potency (PA-1) | Potency (SKOV3) | Potency (Tov-21-G) | Potency (Tov112D)

CCc1nnc(NS(=O)(=O)c2ccc(NC(=S)NC(=O)/C=C/c3ccc(F)cc3)cc2)s1
inactive: outcome (NIH3T3) | Potency (C33A) | Potency (CAOV3) | outcome (CASKI) | Potency (Es-2) | Potency (HeLa) | Potency (Hek293T) | Potency (JEG-3) | Potency (OV90) | Potency (PA-1) | Potency (SKOV3) | Potency (Tov-21-G) | Potency (Tov112D)

C=C1CC[C@@]2(OC1)O[C@H]1CC3[C@@H]4CC=C5C[C@H](O[C@H]6OC[C@@H](O)C(O)[C@@H]6O[C@@H]6O[C@@H](C)[C@H](O)[C@@H](O[C@@H]7O[C@H](CO)[C@@H](O)[C@H](O)[C@H]7O)[C@H]6O)C[C@@H](O)[C@]5(C)C4CC[C@]3(C)[C@H]1[C@@H]2C (some centres not stated)
inactive: outcome (NIH3T3) inactive [at 9.27 µM] | activity change, negative = cytotoxicity (C33A) 2.1% [at 11.6 µM] | activity change, negative = cytotoxicity (CAOV3) -11% [at 11.6 µM] | activity change, negative = cytotoxicity (CASKI) -7.31% [at 11.6 µM] | activity change, negative = cytotoxicity (Es-2) -3.81% [at 11.6 µM] | activity change, negative = cytotoxicity (HeLa) 12.1% [at 11.6 µM] | activity change, negative = cytotoxicity (Hek293T) 9.36% [at 11.6 µM] | activity change, negative = cytotoxicity (JEG-3) -8.07% [at 11.6 µM] | activity change, negative = cytotoxicity (OV90) 6.02% [at 11.6 µM] | activity change, negative = cytotoxicity (PA-1) 3.82% [at 11.6 µM] | activity change, negative = cytotoxicity (SKOV3) 0.203% [at 11.6 µM] | activity change, negative = cytotoxicity (Tov-21-G) 7.35% [at 11.6 µM] | activity change, negative = cytotoxicity (Tov112D) 1.29% [at 11.6 µM]
